Pf apPOL block = Pf-apPOL DNA polymerase inhibition. inhibition, % at 10 µM. Recombinant Pf-apPOL, molecular beacon fluorescence, 1.5 h. 210,000 tested, 0.25% active
mHTT CaM bind = disrupts binding of mutant huntingtin to calmodulin | P42858 | AlphaScreen His-mHTT/GST-CaM binding, luminescence | inhibition, % at 15 µM | 190,000 tested, 3.6% active;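 further: 0% = both proteins with DMSO and 100% = one protein alone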
Numbers without * were called inactive; x = no result given. This is a sample that favours compounds with a hit; in the whole collection about 3.6% have one here. No stated cut-off is given here; in the data, active means inhibition above about 50%; inactive means the rest.

SMILES | Pf apPOL block | mHTT CaM bind
CN(C)CC(=O)C12CC3CC(C1)CC(c1ccccc1)(C3)C2 | -2 | 1
Cc1ccc(C2CC(C(F)F)n3ncc(C(=O)Nc4cnn(Cc5ccccc5C)c4)c3N2)cc1 (stereo not drawn) | -3 | 56*
CC(NC(=O)Nc1ccc(Cl)c(Cl)c1)c1ccccc1 (stereo not drawn) | -1 | 73*
COc1cccc(C2=NC3(CCN(C)CC3)NC(c3cccc(OC)c3O)C2)c1 (stereo not drawn) | -1 | 25
CC(CCC(=O)NN=Cc1c[nH]c2ccccc12)C1CCC2C3C(O)CC4CC(O)CCC4(C)C3CCC12C (stereo not drawn) | -3 | 100*
CC(C)c1noc(-c2cccnc2N2CCCN(C(=O)Cc3cccc(F)c3)CC2)n1 | -2 | 2
COc1cc(C(=O)Nc2ccc(C)cc2Br)cc(OC)c1OC | 6 | -4
CCN(CC)c1ccc(/C=C2/N=C(c3ccccc3)NC2=O)cc1 | -5 | 88*
COCCCNC(=O)C1CCN(Cc2ccc(C)o2)CC1 | -3 | 1
N#CC1=C(N)OC2=C(C(=O)c3ccccc3C2=O)C1c1ccc(-c2ccccc2)cc1 (stereo not drawn) | -2 | 8
COc1ccc(Cl)cc1NC(=O)C1CC(=O)N(CCc2c[nH]c3ccc(C)cc23)C1 (stereo not drawn) | 0 | 75*
COc1nccnc1N1CCC(N(C)S(=O)(=O)N(C)C)C1 (stereo not drawn) | -1 | -6
O=C1NC2(CCN(Cc3ccc(Cl)cc3)CC2)N=C1c1ccccc1 | -3 | 55*
COc1ccc(-c2nnc(NC(=O)CCCS(=O)(=O)Cc3ccccc3)o2)c(OC)c1 | 1 | 8
c1ccc(CN2CCCC(c3nc(-c4cccnc4)n[nH]3)C2)nc1 (stereo not drawn) | -23 | 99*
CCOCCCNC(=O)N1CCN(Cc2nc3cccnc3n2-c2cccc(C)c2)CC1 | 0 | 3
CC[C@@H]1C(c2cccc(Cl)c2)=NN(c2ccccc2)[C@H]1C(=O)N1CCOC1=O | -6 | -61
OC1CSSCC1O (stereo not drawn) | 11 | x
Cc1ccc(C)c(CNC(=O)CN2CCc3ccccc3C2C(=O)N2CCCCC2)c1 (stereo not drawn) | 3 | 20
C=CCn1c(=N)c(C(=O)NCCc2ccccc2)cc2c(=O)n3ccccc3nc21 | -6 | -1
COc1ccc(-n2nc(C(=O)N3CCCC3)c3ccccc3c2=O)c(OC)c1 | 3 | -12
CCOc1ccc(NC2=CC(=NS(=O)(=O)c3ccc(OCC)cc3)c3ccccc3C2=O)cc1 | -2 | 75*
Clc1ncnc2c1ncn2C1CCCCO1 (stereo not drawn) | x | 75*
c1ccc(-c2n[nH]c(C3CCCN3Cc3ccccn3)n2)cc1 (stereo not drawn) | -30 | 100*
COc1cccc2c1NC(c1ccccc1Br)C1CC=CC21 (stereo not drawn) | 3 | 38
SMILES | Pf apPOL block | mHTT CaM bind
c1ccc2c(C3Nc4cccc5cccc(c45)N3)cccc2c1 | x | 77*
CCN(CC)CCNC(=O)c1c(O)c2cc(F)cc3c2n(c1=O)C(C)CC3 (stereo not drawn) | -78 | 61*
COc1cccc(CN2CCc3nc(N4CCC(C)CC4)ncc3C2)c1OC | -3 | 23
COc1ccc(N2C(=O)C3CCCN3C2c2ccc(SC)cc2)cc1Cl (stereo not drawn) | -1 | 19
O=C(Nc1ccc(Cl)c(C(F)(F)F)c1)C(NS(=O)(=O)c1cccs1)c1ccccc1 (stereo not drawn) | -8 | 100*
CCOC(=O)Cn1c(C2CC(=O)N(c3ccccc3F)C2)nc2ccccc21 (stereo not drawn) | -9 | 4
Cc1c(NC(=O)c2ccccc2I)cccc1-c1nc2ccccc2s1 | -4 | 4
Cc1noc(C)c1S(=O)(=O)N1CCC(CC(=O)N2CCN(C(=O)C(C)C)CC2)CC1 | -3 | -9
COc1ccc(C(=O)N2CCC3(C2)NCc2ccccc2NC3=NC(C)(C)C)c(OC)c1 (stereo not drawn) | -4 | 30
O=C(Nc1nc(-c2ccccn2)cs1)c1ccc(S(=O)(=O)N2CCOCC2)cc1 | -8 | 3
O=C1OC(c2ccc(Cl)cc2)=C/C1=C\c1ccccc1 | -19 | 7
Cc1ccc(Cl)cc1N1CCN(c2ncnc3c2nc2n3CCCC2)CC1 | 1 | 99*
Cc1ccc(C(=O)N2CCN(c3cc(Oc4ccc(F)c(F)c4)ncn3)CC2)cc1 | -4 | 2
Cc1ccc(OCC(=O)Nc2ccc(C(C)C)cc2)cc1 | -1 | -15
CC(=O)N(C)c1ccc(N=C2C(=O)Nc3cc(Br)c(C)cc32)cc1 | -9 | 5
CC(C)c1ccc(NCCC(=O)c2ccc([N+](=O)[O-])cc2)cc1 | -1 | 56*
Cc1ccccc1C(=O)N1CCCCC1CCN1CCOCC1 (stereo not drawn) | -6 | 0
Cc1nnc(NC(=O)CSc2cn(CCNC(=O)c3ccccc3F)c3ccccc23)s1 | 4 | 19
O=C(c1ccccc1)N1CCCC2(C1)Nc1ccccc1NC2=NC1CCCC1 (stereo not drawn) | 2 | 32
CC(=O)OCC1OC(n2ncc(=O)[nH]c2=O)C(OC(C)=O)C1OC(C)=O (stereo not drawn) | -4 | x
CCc1nnc(-c2ccc(NC(=O)CCc3ccc(OC)cc3)cc2)o1 | -1 | -6
O=C(O)Cc1c[nH]c2ccccc12 | -1 | 10
O=C(C1CCN(Cc2ccccc2O)CC1)N(CCc1ccccc1)Cc1ccccc1 | 2 | 17

Assay outcomes (PubChem BioAssay)
